Holding throughout (test): NCI-60 one-dose screen, 48 h (100 = growth as untreated, 0 = no growth, -100 = all killed)
Assay [1] relates to DU-145 prostate. The following applies: 10 µM unless noted.
The test system of assay [2] is K-562 leukemia. The following applies: 10 µM unless noted.
For assay [3], the system named is MALME-3M melanoma. To be noted: 10 µM unless noted.
Assay [4] has as its system MDA-MB-231 breast. The following applies: 10 µM unless noted.
Assay [5] concerns RXF 393 renal. To be noted: 10 µM unless noted.
For assay [6], the system named is SF-268 CNS. The following applies: 10 µM unless noted.
Assay [7] deals with SF-295 CNS. To be noted: 10 µM unless noted.
Assay [8] has as its system SF-539 CNS. To be noted: 10 µM unless noted.
Assay [9] has as its system UACC-257 melanoma. To be noted: 10 µM.
Assay [10] has as its system M14 melanoma. To be noted: 10 µM unless noted.

Compounds without any hit were thinned out: in the full panel of roughly 83,000, 20% have a hit.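 For each line, cells grew in 96-well plates with the test compound present at a single concentration for 48 hours.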 Unmarked numbers belong to inactive results. Calls of active or inactive are those of the source. How the source made its calls: active means growth percent below 10; inactive means the rest.

With `O=C(O)c1cn(C2CC2)c2cc(N3CCN(S(=O)(=O)c4ccc(Cl)c(Cl)c4)CC3)c(F)cc2c1=O`, the growth in assay [1] was 17.2%; in assay [2], 16.9%; in [3], -1.09% (active); in [4] it was 36.6%; in assay [5], 29.1%; in assay [6] it was 19.6%. Besides, the growth in assay [7] was -7.27% (active); in [8], 11.4%; in assay [9] it was 8.87% (active); in assay [10], 18.5%.
Consider `COc1cc(NC(=O)CCl)ccc(=O)c1`, for which the growth in assay [1] was 83.5%; in assay [2], 75.2%; in assay [3], 87.7%; in assay [4] it was 58.6%; in [5] it was 84.7%; in assay [6], 77.6%. Also, the growth is 80.9% in assay [7], 83.5% in [8], 66% in assay [9] and 78.6% in assay [10].
`CCOC(=O)[C@H](CSSc1ncnc2cc[nH]c12)NC(=O)[C@@H](C)c1ccc2cc(OC)ccc2c1`: the growth in assay [1] was 33.4%; in assay [2], 13.5%; in [3], 56.2%; in assay [4], 28.2%; in assay [5], 57.9%; in [6], 33.1%. Also, the growth in assay [7] was 16.7%; in assay [8] it was 11.4%; in assay [9], 28.2%; in assay [10] it was 6.45% (active).
`CC(C(=O)n1cc(-c2ccccc2)c(-c2ccccc2)c1)c1ccccc1` (stereo not given): the growth was 113% in [1]; 104% in [2]; 108% in assay [3]; 108% in [4]; 112% in [5]; 118% in [6]. Further, the growth in assay [7] is 91.9%; in [8] it was 104%; in [9] it was 95.3%; in assay [10], 108%.
Take `COc1cccc(NC(=O)c2sc3nc4c(cc3c2N)CCCC4)c1`: the growth in assay [1] was 13%; in assay [2], 12.2%; in assay [3], 17%; in assay [4], 51.9%; in [5], 7.62% (active); in assay [6], 49.5%. The growth is 35.4% in assay [7], -12.8% (active) in assay [8], 64.5% in assay [9] and 16.6% in assay [10].
For the compound `COc1cccc(-c2nc3sccn3c2-c2ccnc(NCCCNS(=O)(=O)c3ccc(F)cc3)n2)c1`, the growth in assay [1] was 27.7%; in [2] it was 16.6%; in [3], 32.4%; in [4], 53.2%; in [5], 55%; in assay [6] it was 37%. Besides, the growth is 24.7% in assay [7], 66.7% in assay [8], 55.2% in assay [9] and 18.1% in assay [10].
`Oc1ccc(Cl)cc1-c1cc(-c2ccc(Cl)cc2)n[nH]1`: the growth in [1] was 78.1%; in assay [2], 39.9%; in assay [3], 61.3%; in assay [4], 37.5%; in [5] it was 72.9%; in assay [6], 66.7%. The growth was 95.3% in [7], 91.9% in assay [8], 88.1% in assay [9] and 76.7% in assay [10].
With `O=C(CNc1ccc(Cl)cc1)Nc1ccc(-c2nc3ccccc3s2)cc1`, the growth in assay [1] was 70.2%; in [2], 11.9%; in assay [3], -30.5% (active); in [4], 37.6%; in assay [5] it was 84.2%; in assay [6], 24.1%. The growth was 94.6% in [7], 78.1% in assay [8], 90.9% in assay [9] and 44.2% in [10].
Consider `O=C(/C=C/c1ccccc1)n1c(-c2ccc(Cl)cc2)nc2ccccc21`, for which the growth in [1] was 11.1%; in assay [2], 39.8%; in assay [3], 15.9%; in assay [4], -26.5% (active); in [5], -65.2% (active); in assay [6], -11.9% (active). The growth in assay [7] is -52% (active); in [8], -48.4% (active); in assay [9], -64.4% (active); in assay [10] it was -37.3% (active).
As to `CNC(=O)Cc1nc(-c2cccc(NS(=O)(=O)c3c(F)cccc3F)c2F)c(-c2ccnc(Nc3ccccc3)n2)s1`, the growth was 79.5% in assay [1]; 20.5% in [2]; 0.396% (active) in assay [3]; -14.3% (active) in [4]; -6.63% (active) in [5]; 54.9% in assay [6]. The growth in assay [7] was 101%; in assay [8], 68.9%; in assay [9] it was 7.77% (active); in assay [10] it was 2.35% (active).
For `O=C1c2ccccc2C(=O)c2c(N=Nc3sc(=O)[nH]c3S)cccc21`, the growth was 103% in assay [1]; 78.5% in [2]; 93.3% in assay [3]; 97.1% in assay [4]; 115% in [5]; 97.3% in [6]. Besides, the growth is 97.2% in [7], 107% in assay [8], 88.5% in assay [9] and 96.2% in assay [10].
Consider `COc1cc(Cn2c(SCCC(=O)Nc3ccc(F)cc3)nc3ccccc3c2=O)cc(OC)c1OC`, for which the growth was 101% in assay [1]; 70.8% in assay [2]; 91.7% in assay [3]; 65.9% in [4]; 74.3% in assay [5]; 80.9% in assay [6]. Besides, the growth in assay [7] was 88.2%; in assay [8], 84.2%; in assay [9], 93.2%; in assay [10] it was 93%.
With `Cc1ccc(S(=O)(=O)NCCCNc2nccc(-c3c(-c4ccccc4)nc4sccn34)n2)cc1`, the growth was 26.2% in [1]; 15.9% in assay [2]; 99.3% in assay [3]; 18.3% in assay [4]; 65% in [5]; 38.6% in [6]. The growth in assay [7] was 65.2%; in [8], 82.5%; in assay [9] it was 106%; in assay [10], 30.5%.
On to `O=C(CCC(=O)OC1CCCC1)OC1CCCC1`, for which the growth in [1] was 102%; in assay [2], 96%; in assay [3], 102%; in [4], 105%; in assay [5], 97.6%; in [6], 99.7%. For the same compound, the growth in assay [7] was 99.3%; in [8], 87.8%; in assay [9] it was 85.4%; in assay [10], 112%.

Values taken from PubChem BioAssay (NCI).
